Assay outcomes from PubChem BioAssay.
ALDH1A1 inh: ALDH1A1 (human) enzyme inhibition; P00352; Potency, µM (series often up to 75.3 µM), most hits filed as inhibitors; 220,000 compounds, 7.3% hits; Purified ALDH1A1, NADH fluorescence, propionaldehyde substrate; AID 1030; active = well fitted inhibition curve with a large enough effect, not every such curve was filed as active; inconclusive = small, poorly fitted or top-dose-only effect, or another doubt; inactive = no such curve, though single readings can be large or run the other way
Target sequence (P00352 whole entry, looked up): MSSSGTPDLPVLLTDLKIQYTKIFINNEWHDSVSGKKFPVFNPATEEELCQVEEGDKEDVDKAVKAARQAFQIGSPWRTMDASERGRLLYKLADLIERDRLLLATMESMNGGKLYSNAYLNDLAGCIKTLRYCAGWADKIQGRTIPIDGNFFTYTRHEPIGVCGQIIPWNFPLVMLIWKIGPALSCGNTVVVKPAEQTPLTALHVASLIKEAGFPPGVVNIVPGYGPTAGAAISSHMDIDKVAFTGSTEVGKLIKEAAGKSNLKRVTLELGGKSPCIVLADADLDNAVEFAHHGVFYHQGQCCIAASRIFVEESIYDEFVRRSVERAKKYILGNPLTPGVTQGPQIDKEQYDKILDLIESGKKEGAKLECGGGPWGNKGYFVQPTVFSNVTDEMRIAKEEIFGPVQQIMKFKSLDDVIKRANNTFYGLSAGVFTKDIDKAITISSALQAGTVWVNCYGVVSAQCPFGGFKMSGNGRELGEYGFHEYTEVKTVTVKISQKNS
Tau fluor counter: counter-screen for tau fibril formation inhibitors; tau K18 P301L Alexa594 fluorescence, heparin fibrillization; Potency, µM (highest dose often 57.7 µM); 280,000 compounds, 0.93% hits; AID 1463; also: nearly all actives have a fitted effect of over 55% in size
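Human K18 P301L tau (15 uM unlabeled plus 0.24 uM Alexa 594-labeled, final) in 100 mM sodium acetate pH 7 was mixed with compound and 20 uM heparin and incubated 6 hr at 37 C.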
Tau fibril ThT: inhibitors of human tau fibril formation, thioflavin T binding; Potency, µM (titrated, usually from 57.4 µM), actives largely listed as inhibitors; 270,000 compounds, 2.1% hits; recombinant tau K18 P301L (four-repeat tau fragment), heparin-induced fibrillization, ThT fluorescence; P10636; AID 1460; also: nearly all actives have a fitted effect of over 55% in size
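K18 P301L tau (15 uM + 0.24 uM Alexa 594-tagged), heparin 20 uM, NaOAc pH 7, 6 h 37 C; ThT 30 uM, 1 h RT, ex 450/em 510 nm.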
HPGD inh: blocks human HPGD enzyme activity; P15428; Potency, µM, hits mostly inhibitors; 150,000 compounds, 4.3% hits; purified HPGD, NADH fluorescence kinetic, PGE2 substrate; active = well fitted inhibition curve with a large enough effect, not every such curve was filed as active; inconclusive = small, poorly fitted or top-dose-only effect, or another doubt; inactive = no such curve, though single readings can be large or run the other way
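20 nM HPGD preincubated 15 min at room temperature with compound in 50 mM Tris-HCl pH 8, 0.01% Tween 20. Started with 1 mM NAD+ and 30 uM prostaglandin E2; NADH fluorescence (360/450 nm) read 5 times over 30-s intervals, last minus first.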
Tau FP inhib: blocks human tau fibril formation measured by polarization; P10636; K18 P301L tau heparin fibrillization, Alexa594 FP, 6 h; Potency, µM (top dose mostly 57.7 µM), actives largely listed as inhibitors; 280,000 compounds, 0.39% hits; also: nearly all actives have a fitted effect of over 55% in size
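Human K18 P301L fragment (15 uM unlabeled plus 0.24 uM Alexa 594-labeled) in 100 mM sodium acetate pH 7 with compound, aggregation induced by 20 uM heparin for 6 hr at 37 C. ThT (30 uM) added for 1 hr, then Alexa 594 FP read.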
NPSR antagonist: neuropeptide S receptor (human) antagonism, cAMP; 220,000 compounds, 1% hits; AID 1461; Q6W5P4; CHO-NPSR cells, cAMP TR-FRET, antagonist mode; Potency, µM (doses to about 38.3 µM), usual class: inhibitors; also: nearly all actives have a fitted effect of over 50% in size
Each line names hits and unclear results; the compound was inactive in the other large screens; [ ] = dose if it differs, or a comment. Hits are enriched below; roughly 9.5% of the tested compounds scored in any of these assays. Unless noted, calls follow the shape of the dose curve; as a rule, active = well fitted curve in the direction sought with a large enough effect; inconclusive = small, poorly fitted or top-dose-only effect, or another doubt; inactive = no such curve, though single readings can be large; an effect the other way counts as inactive or inconclusive.

Cc1cc(C)nc(NS(=O)(=O)c2ccc(NC(=O)c3ccc4c(c3)OCCO4)cc2)n1	ALDH1A1 inh 25µM (no result: HPGD inh)
N#CCCSc1ncnc2c1oc1ccccc12	ALDH1A1 inh inconclusive, NPSR antagonist inconclusive
C/C(=N\Nc1cccc([N+](=O)[O-])c1)c1cc(F)ccc1O	NPSR antagonist inconclusive (no result: ALDH1A1 inh, HPGD inh)
Cc1ccc(-c2c[nH]c(=S)n2-c2ccccc2)cc1	ALDH1A1 inh 1µM (no result: HPGD inh)
CCc1ccc(NC(=O)CCc2c(C)nn(-c3ccc(N4CCCC4)nn3)c2C)cc1	Tau fibril ThT inconclusive (no result: ALDH1A1 inh, HPGD inh, NPSR antagonist)
CN(C(N)=S)c1ccccc1	none
CCOC(=O)c1c(C)oc2nc(C)nc(NCc3cccc(OC)c3)c12	none (no result: ALDH1A1 inh, HPGD inh, NPSR antagonist)
CC1CCCN(C2=C(NS(=O)(=O)c3ccc(Cl)cc3)C(=O)c3ccccc3C2=O)C1 (stereo unspecified)	ALDH1A1 inh 13µM, Tau fibril ThT inconclusive
Cc1ccc(C(=O)n2c(=S)nc3ccccn32)cc1	ALDH1A1 inh 22.4µM, HPGD inh 31.6µM
COc1ccc(N/C=C/C(=O)c2ccc3c(c2)OCO3)cc1OC	ALDH1A1 inh inconclusive, Tau fluor counter inconclusive, Tau fibril ThT 5µM
OCC1(CO)COC(c2ccccc2)=N1	none (no result: HPGD inh)
CN(C)c1ncnc2c1NC1=C(S2)C(=NCCCC(=O)O)CC(C)(C)C1	ALDH1A1 inh inconclusive, Tau fibril ThT 10µM, Tau FP inhib inconclusive, NPSR antagonist inconclusive
CCOC(=O)C1=C(c2ccccc2)N=c2s/c(=C\c3cccc(O)c3)c(=O)n2C1c1cccs1 (stereo unspecified)	Tau fluor counter inconclusive, Tau fibril ThT inconclusive, Tau FP inhib 13µM, NPSR antagonist inconclusive
CC(C(=O)NC1C(=O)N2C(C(=O)O)=C(CSc3nnnn3C)CSC12)n1cc(Br)cn1 (stereo unspecified)	ALDH1A1 inh 15µM (no result: HPGD inh)
COc1cc(/C=N/NC(=O)c2cncc(Br)c2)ccc1OC(=O)c1ccc2c(c1)OCO2	HPGD inh inconclusive
O=C1C2C3C=CC(C2C(=O)N1C1CCCCC1)C1C(=O)N(C2CCCCC2)C(=O)C31 (stereo unspecified)	ALDH1A1 inh 2.8µM
CN1CCN(c2ncnc3ccc(-c4cccnc4)cc23)CC1	none (no result: Tau fluor counter, Tau fibril ThT, HPGD inh, Tau FP inhib, NPSR antagonist)
Cc1ccc(C(=O)Nc2nnc(S(=O)(=O)N3CCN(c4ccc(F)cc4)CC3)s2)cc1	Tau fibril ThT 2.51µM (no result: ALDH1A1 inh, HPGD inh, NPSR antagonist)
COc1ccc(NC(=O)/C(C#N)=C/c2ccc3c(c2)n(C)c(=O)n3C)cc1	Tau fibril ThT inconclusive
O=C(Nc1ccc(Cl)cc1)N(Cc1cccnc1)Cc1ccco1	none
c1cncc(-c2nn3cnnc3s2)c1	none
O=[N+]([O-])c1cc(C(F)(F)F)ccc1NCCc1c[nH]c2ccc(O)cc12	Tau fluor counter 28µM[quencher], Tau fibril ThT 18µM
Cc1ccc(NC2=C/C(=N\S(=O)(=O)c3cccs3)c3ccccc3C2=O)c(C)c1	Tau fluor counter inconclusive, Tau fibril ThT inconclusive, NPSR antagonist 4µM
CCc1nc(SCc2cc(Cl)ccc2OC)n[nH]1	HPGD inh 13µM
O=C(Nc1nc(-c2ccccn2)cs1)c1ccccc1-n1cnnn1	ALDH1A1 inh 10µM, Tau fibril ThT inconclusive (no result: HPGD inh)
c1ccc(-c2ccc(C3=Nn4c(Cn5nnc6ccccc65)nnc4SC3)cc2)cc1	ALDH1A1 inh 28.2µM, Tau fibril ThT inconclusive, HPGD inh 17.8µM, NPSR antagonist inconclusive
NC(=O)C1CCN(c2ncccc2[N+](=O)[O-])CC1	none (no result: HPGD inh)
COc1cc(O)c2c(=O)c(O)c(-c3ccc(O)c(O)c3)oc2c1	Tau fluor counter 20µM[quencher], Tau fibril ThT 5.01µM (no result: NPSR antagonist)
CC(CCc1ccccc1)NC(=O)CN1CCN(Cc2ccccc2)C1=O (stereo unspecified)	NPSR antagonist inconclusive
CN1CCc2c(sc(/N=C/c3cc(C(C)(C)C)ccc3O)c2C#N)C1	Tau fluor counter inconclusive, Tau fibril ThT inconclusive, NPSR antagonist inconclusive (no result: ALDH1A1 inh, HPGD inh)
COc1ccc(/C=C2\SC(=S)N(CCCC(=O)NNC(=O)c3ccccc3O)C2=O)cc1	Tau fibril ThT inconclusive, Tau FP inhib inconclusive (no result: HPGD inh)
